Data: PubChem BioAssay (Tox21)
Where “and” joins values, the source holds several entries; their conditions need not be identical. Equal entries are not always repeated. Records with an inconclusive call do not appear. Where a call stands in place of a potency, no number is given. Some compounds were tested as several samples or in several runs, with calls that do not always agree. Calls of active or inactive are those of the source. Unless noted, calls follow the shape of the full dose curve.

Tests used:
[1] = qHTS assay to identify small molecule agonists of the NFkB signaling pathway - cell viability counter screen (AID 1159515); also: series mostly up to about 61 µM; nearly all actives have a fitted effect of over 55% in size
In short: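 Viability in NFkB-bla ME-180 cells was measured by CellTiter-Glo luminescence, 30 min room temperature, in wells already treated 5 hr with compounds and read for reporter FRET.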

[2] = qHTS assay to identify small molecule agonists of the endoplasmic reticulum stress response signaling pathway (AID 1159516; active = well fitted activation curve with a large enough effect in the signal ratio in the repeat runs, not every such curve was filed as active; the % refers to the signal ratio; also: potency is read from the fitted curve at half-maximal effect)
In short: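 ER stress element reporter (bla) in HeLa. 1,500 cells/well, overnight attachment; 5 hr compound; 2 hr RT substrate; dual-emission fluorescence.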

[3] = qHTS assay to identify small molecule agonists of the endoplasmic reticulum stress response signaling pathway - cell viability counter screen (AID 1159517);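 also: HeLa cells carrying an ER stress response element beta-lactamase reporter; series mostly up to about 61 µM; nearly all actives have a fitted effect of over 50% in size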
In short: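 CellTiter-Glo was added to wells already read for beta-lactamase FRET, and luminescence was recorded 30 min later. Cells: ESRE-bla HeLa, 1,500 per well, compound exposure 5 hr at 37 C.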

[4] = qHTS assay to identify small molecule antagonists of the retinoid-related orphan receptor gamma (ROR-gamma) signaling pathway - cell viability counter screen (AID 1159520; active = well fitted curve in the direction sought with a large enough effect in the repeat runs; an effect the other way counts as inactive or inconclusive; also: nearly all actives have a fitted effect of over 50% in size)
In short: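 Tet-on ROR gamma CHO cells (1,000/well) were plated 4 hr, given compounds in DMSO for 2 hr at 37 C, then induced with 1 uM final doxycycline for 16 hr. Viability was read as ATP by CellTiter-Glo luminescence after 30 min.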

[5] = target: Nuclear receptor ROR-gamma (Homo sapiens) (UniProt P51449); assay: qHTS assay to identify small molecule antagonists of the retinoid-related orphan receptor gamma (ROR-gamma) signaling pathway (AID 1159521; active = well fitted curve in the direction sought with a large enough effect in the repeat runs; an effect the other way counts as inactive or inconclusive; also: nearly all actives have a fitted effect of over 50% in size; also: potency is read from the fitted curve at half-maximal effect)
In short: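 CHO cells expressing RORγ under a TET-on promoter, luciferase under RORE control. Dox 1 uM final, 16 h; compounds added 2 h prior. Luminescence decrease measured.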

[6] = qHTS assay to identify small molecule agonists of the AP-1 signaling pathway - cell viability counter screen (AID 1159525); also: nearly all actives have a fitted effect of over 55% in size
In short: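 ME-180 AP-1-bla, 2500 cells/well, Opti-MEM + 0.5% dialyzed FBS; overnight 37 °C; cpd 15-pt titration, 5 h 37 °C; CellTiter-Glo 30 min RT; luminescence read; normalised to TOAB and DMSO controls.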

[7] = qHTS assay to identify small molecule agonists of the AP-1 signaling pathway (AID 1159526); also: potency is read from the fitted curve at half-maximal effect
[8] = target: Retinoic acid receptor RXR-alpha (Homo sapiens) (UniProt P19793); assay: qHTS assay to identify small molecule agonists of the RXR signaling pathway (AID 1159527); also: nearly all actives have a fitted effect of over 35% in size; also: potency is read from the fitted curve at half-maximal effect
Sequence of Retinoic acid receptor RXR-alpha (Homo sapiens) (P19793 whole entry, looked up): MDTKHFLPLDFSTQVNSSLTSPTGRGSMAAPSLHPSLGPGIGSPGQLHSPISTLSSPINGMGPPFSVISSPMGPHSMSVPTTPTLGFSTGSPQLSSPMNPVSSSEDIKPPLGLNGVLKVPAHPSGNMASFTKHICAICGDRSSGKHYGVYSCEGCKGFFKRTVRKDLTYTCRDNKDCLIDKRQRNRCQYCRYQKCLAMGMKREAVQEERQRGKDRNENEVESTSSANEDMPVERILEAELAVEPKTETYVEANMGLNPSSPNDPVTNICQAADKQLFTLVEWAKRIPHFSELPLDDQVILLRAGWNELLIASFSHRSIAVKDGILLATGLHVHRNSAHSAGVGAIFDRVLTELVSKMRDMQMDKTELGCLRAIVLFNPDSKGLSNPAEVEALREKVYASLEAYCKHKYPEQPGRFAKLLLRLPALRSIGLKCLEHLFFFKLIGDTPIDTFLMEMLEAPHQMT
In short: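 Beta-lactamase reporter assay, agonist format. Engineered HEK 293T line, charcoal-stripped FBS at 2%, overnight (16 hr) exposure, fluorescence at 460 and 530 nm after 405 nm excitation.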

[9] = qHTS assay to identify small molecule agonists of the RXR signaling pathway - cell viability counter screen (AID 1159529; active = well fitted curve in the direction sought with a large enough effect in the repeat runs; an effect the other way counts as inactive or inconclusive;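 also: HEK 293T cells carrying an RXR-alpha UAS beta-lactamase reporter; series mostly up to about 77 µM; nearly all actives have a fitted effect of over 50% in size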)
In short: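 Same-well viability check after the LiveBLAzer FRET read: CellTiter-Glo added, luminescence measured after 30 min at room temperature. Reporter HEK 293T cells had been treated with compounds for 16 hr following a 5 hr preincubation.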

[10] = qHTS assay to identify small molecule antagonists of the vitamin D receptor (VDR) signaling pathway - cell viability counter screen (AID 743225; active = well fitted curve in the direction sought with a large enough effect in the repeat runs; an effect the other way counts as inactive or inconclusive; also: nearly all actives have a fitted effect of over 50% in size; also: potency is read from the fitted curve at half-maximal effect)
In short: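 Luminescent cell viability (CellTiter-Glo) in VDR-bla HEK 293T cells after 16 h compound exposure at 37C in the presence of 3 nM final 1-alpha,25-dihydroxy vitamin D3.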

Row | Structure (SMILES) | Potency [1] | Potency [2] | Potency [3] | Potency [4] | Potency [5] | Potency [6] | Potency [7] | Potency [8] | Potency [9] | Potency [10]
1 | CCOC(=O)c1cncn1C(C)c1ccccc1 (stereo unspecified) | inactive | inactive | inactive | inactive | inactive | inactive | inactive | inactive | inactive | –
2 | Clc1ccccc1 | inactive | inactive | inactive | inactive | inactive | inactive | inactive | inactive | inactive | inactive
3 | CN[C@@H](C)[C@H](O)c1ccccc1 | inactive | inactive | inactive | inactive | inactive | inactive | inactive | inactive | inactive | inactive
4 | SCc1ccccc1 | inactive | inactive | inactive | inactive | inactive | inactive | inactive | inactive | inactive | –
5 | O=S(=O)(c1ccccc1)c1ccccc1 | inactive | inactive | inactive | inactive | inactive | inactive | inactive | inactive | inactive | inactive
6 | CN(C)N | inactive | inactive | inactive | inactive | inactive | inactive | inactive | inactive | inactive | inactive
7 | CCCCCl | inactive | inactive | inactive | inactive | inactive | inactive | inactive | inactive | inactive | inactive
8 | NC(=S)c1c(Cl)cccc1Cl | inactive | inactive | inactive | inactive | inactive | inactive | inactive | inactive | inactive | –
9 | CON(C)C(=O)Nc1ccc(Cl)cc1 | inactive | inactive | inactive | inactive | inactive | inactive | inactive | inactive | inactive | –
10 | CCCCOC(=O)CCC(=O)OCCCC | inactive | inactive | inactive | inactive | inactive | inactive | inactive | inactive | inactive | inactive
11 | O=C1CC[C@@]2(O)[C@H]3Cc4ccc(O)c5c4[C@@]2(CCN3CC2CC2)[C@H]1O5 | inactive | inactive | inactive | inactive | inactive | inactive | inactive | inactive | inactive | –
12 | O=C([O-])c1ccccn1.O=C([O-])c1ccccn1.O=C([O-])c1ccccn1.[Cr+3] | inactive | inactive | inactive | inactive | inactive | inactive | inactive | inactive | inactive | inactive
13 | Cc1nnc(-c2ccccc2)c(=O)n1N | inactive | inactive | inactive | inactive | inactive | inactive | inactive | inactive | inactive | inactive
14 | CCC1CCC(=O)O1 (stereo unspecified) | inactive | inactive | inactive | inactive | inactive | inactive | inactive | inactive | inactive | inactive
15 | C=CCc1ccccc1O | inactive | inactive | inactive | inactive | inactive | inactive | inactive | inactive | inactive | inactive
16 | N#CC(C#N)=C(C#N)C#N | inactive | inactive | inactive | inactive | inactive | inactive | inactive | inactive | inactive | –
17 | CCOC(=O)NC(O)C(Cl)(Cl)Cl (stereo unspecified) | inactive | inactive | inactive | inactive | inactive | inactive | inactive | inactive | inactive | inactive
18 | CC(=O)OC(c1ccccc1)C(Cl)(Cl)Cl (stereo unspecified) | inactive | inactive | inactive | inactive | inactive | inactive | inactive | inactive | inactive | –
19 | NC(=O)CF | inactive | inactive | inactive | inactive | inactive | inactive | inactive | inactive | inactive | inactive
20 | O=C(Cl)OCCOCCOC(=O)Cl | inactive | inactive | inactive | inactive | inactive | inactive | inactive | 2.19 µM (active) | inactive | –
21 | CC(Cl)C(=O)O (stereo unspecified) | inactive | inactive | inactive | inactive | inactive | inactive | inactive | inactive | inactive | –
22 | CCCCC(CC)COC(=O)c1c(Br)c(Br)c(Br)c(Br)c1C(=O)OCC(CC)CCCC (stereo unspecified) | inactive | inactive | inactive | inactive | inactive | inactive | inactive | inactive | inactive | inactive
23 | C1CS1 | inactive | inactive | inactive | inactive | inactive | inactive | inactive | inactive | inactive | inactive
24 | CCCCC#N | inactive | inactive | inactive | inactive | inactive | inactive | inactive | inactive | inactive | inactive
25 | CCc1cnc(C2=NC(C)(C(C)C)C(=O)N2)c(C(=O)O)c1 (stereo unspecified) | inactive | inactive | inactive | inactive | inactive | inactive | inactive | inactive | inactive | inactive
26 | CC(Cc1ccccc1)NCc1ccccc1Cl (stereo unspecified) | inactive | inactive | inactive | inactive | inactive | inactive | 23.9 µM (active) | inactive | inactive | –

Row | Structure (SMILES) | Potency [1] | Potency [2] | Potency [3] | Potency [4] | Potency [5] | Potency [6] | Potency [7] | Potency [8] | Potency [9] | Potency [10]
27 | CCOP(=O)(SC(C)CC)N1CCSC1=O (stereo unspecified) | inactive | inactive | inactive | inactive | inactive | inactive | inactive | 11 µM (active) | inactive | inactive
28 | C#C[C@]1(O)CC[C@H]2[C@@H]3CCC4=CC(=O)CCC4=C3C=C[C@@]21CC | inactive | inactive | inactive | inactive | 9.44 µM (active) | inactive | inactive | inactive | inactive | inactive
29 | C=CC(=O)OCC | inactive | inactive | inactive | inactive | inactive | inactive | inactive | inactive | inactive | inactive
30 | COCc1cnc(C2=NC(C)(C(C)C)C(=O)N2)c(C(=O)O)c1 (stereo unspecified) | inactive | inactive | inactive | inactive | inactive | inactive | inactive | inactive | inactive | –
31 | Clc1ccc(Cl)c(Cl)c1 | inactive | inactive | inactive | inactive | inactive | inactive | inactive | inactive and 12.3 µM (active) | inactive | inactive
32 | CC(C)(C)OOC(C)(C)CCC(C)(C)OOC(C)(C)C | inactive | inactive | inactive | inactive | inactive | inactive | inactive | inactive | inactive | inactive
33 | NNCCO | inactive | inactive | inactive | inactive | inactive | inactive | inactive | inactive | inactive | inactive
34 | O=C(NCNC(=O)NC1C(=O)NC(=O)N1CO)NC1C(=O)NC(=O)N1CO (stereo unspecified) | inactive | inactive | inactive | inactive | inactive | inactive | inactive | inactive | inactive | inactive
35 | COc1ccc2c(c1OC)C(=O)O[C@H]2[C@@H]1c2cc3c(cc2CCN1C)OCO3 | inactive | inactive | inactive | inactive | inactive | inactive | inactive | inactive | inactive | inactive
36 | O=C(O)c1ccc(=O)[nH]c1 | inactive | inactive | inactive | inactive | inactive | inactive | inactive | inactive | inactive | inactive
37 | O=C(O)C(F)(F)C(F)(F)C(F)(F)C(F)(F)C(F)(F)C(F)(F)C(F)(F)C(F)(F)F | inactive | inactive | inactive | inactive | inactive | inactive | inactive | 21.9 µM (active) | – | –
38 | CCC1(CC)C(=O)NC(=O)NC1=O | inactive | inactive | inactive | inactive | inactive | inactive | inactive | inactive | inactive | –
39 | CC[N+]1(C)CCCC(OC(=O)C(O)(c2ccccc2)c2ccccc2)C1 (stereo unspecified) | inactive | inactive | inactive | inactive | inactive | inactive | inactive | inactive | inactive | inactive
40 | C[N+](C)(C)CCOC(=O)C(O)(c1ccccc1)c1ccccc1 | inactive | inactive | inactive | inactive | inactive | inactive | inactive | inactive | inactive | inactive
41 | NCCc1cc(O)c(O)cc1O | inactive | 4.25 µM (active) | inactive | inactive | inactive | inactive | inactive | inactive | inactive | inactive
42 | Cc1ccc2c(C)cccc2c1 | inactive | inactive | inactive | inactive | inactive | inactive | inactive | inactive | inactive | inactive
43 | CCCCCBr | inactive | inactive | inactive | inactive | inactive | inactive | inactive | inactive | inactive | inactive
44 | CC(C)CCON=O | inactive | inactive | inactive | inactive | inactive | inactive | inactive | inactive | inactive | inactive
45 | CCOP(=O)(O)C(N)=O | inactive | inactive | inactive | inactive | inactive | inactive | inactive | inactive | inactive | inactive
46 | CC(CC(C(N)=O)(c1ccccc1)c1ccccc1)N(C)C (stereo unspecified) | inactive | inactive | inactive | inactive | inactive | inactive | inactive | inactive | inactive | inactive
47 | N#CC1(N=NC2(C#N)CCCCC2)CCCCC1 | inactive | inactive | inactive | inactive | inactive | inactive | inactive | inactive | inactive | inactive
48 | CCC(C)Cl (stereo unspecified) | inactive | inactive | inactive | inactive | inactive | inactive | inactive | inactive | inactive | inactive
49 | CCSCc1ccccc1OC(=O)NC | inactive | inactive | inactive | inactive | inactive | inactive | inactive | inactive | inactive | inactive
50 | c1ccc2c(c1)sc1ccccc12 | inactive | inactive | inactive | inactive | inactive | inactive | inactive | inactive | inactive | inactive and 19 µM (active)
51 | CCCCC1C(=O)NC(=O)N(C2CCCCC2)C1=O (stereo unspecified) | inactive | inactive | inactive | inactive | inactive | inactive | inactive | inactive | inactive | inactive
